Test results as given in the supplement of paper PMC12045047.
Values without a mark were called inactive.

The molecules below were run on primary human airway basal cells (HBEC, luciferase-transduced) (assay: proliferation (luciferase bioluminescence) Z score relative to plate mean; higher = more proliferation / more cells, active = 1.96 or more). Conditions: donor: 1; 0.5 µM; library: ENZO Libraries; 4 days.
Procedure: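 Primary human bronchial epithelial (airway basal) cells from two donors, lentivirally transduced with pHIV-Luc-ZsGreen, were seeded at 2000 cells/well in 384-well plates in FAD medium with ENZO or Prestwick library compounds and cultured for 4 days. Luciferin was then added and bioluminescence was read as a measure of cell number. Relative light units were converted to Z scores against the plate, and the mean of triplicate wells is reported.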
In the case of Cc1cc(O)c2c(=O)c3c(O)cc(O)c4c5c(O)cc(O)c6c(=O)c7c(O)cc(C)c8c1c2c(c34)c(c78)c65 [Hypericin], the proliferation is reported as 0.248. N#CC(C#N)=Cc1ccc([N+](=O)[O-])c(O)c1 gave a proliferation of -0.571. For C/C(O)=C(\C#N)C(=O)Nc1cc(Br)ccc1Br, the proliferation was 0.22. With COC[C@H]1OC(=O)c2coc3c2[C@@]1(C)C1=C(C3=O)[C@@H]2CCC(=O)[C@@]2(C)C[C@H]1OC(C)=O [Wortmannin] the proliferation was -1.04. For N#CC(C#N)=Cc1cc(O)c(O)c(O)c1, the proliferation was -0.0382. NCCc1ccc(S(=O)(=O)F)cc1 was tested, and the proliferation was -0.284. CC(=O)Oc1ccc(/C=C/c2cc(OC(C)=O)cc(OC(C)=O)c2)cc1 [Triacetylresveratrol] gave a proliferation of 1.28. CC(=O)c1c(O)c(C)c(O)c(Cc2c(O)c3c(c(C(=O)/C=C/c4ccccc4)c2O)OC(C)(C)C=C3)c1O [Rottlerin] showed a proliferation of 0.583. CCC(=O)CCCCC[C@@H]1NC(=O)[C@H]2CCCCN2C(=O)[C@H]([C@@H](C)CC)NC(=O)[C@H](Cc2cn(OC)c3ccccc23)NC1=O [Apicidin] gave a proliferation of -0.149. In the case of N[C@@H]1C[C@H]1c1ccccc1.N[C@H]1C[C@@H]1c1ccccc1 [Tranylcypromine hemisulfate], the proliferation is reported as -0.212. For N#CC(C#N)=Cc1cc(O)c(O)c([N+](=O)[O-])c1, the proliferation was -0.414. N#C/C(=C\c1ccc(O)c(O)c1)C(N)=S gave a proliferation of -0.0372. N#CC(C#N)=Cc1ccc(O)c(O)c1 gave a proliferation of 0.456.

Same assay, conditions: donor: 1; 5 µM; library: ENZO Libraries; 4 days
Cc1cc(O)c2c(=O)c3c(O)cc(O)c4c5c(O)cc(O)c6c(=O)c7c(O)cc(C)c8c1c2c(c34)c(c78)c65 [Hypericin] gave a proliferation of -0.261. N#CC(C#N)=Cc1ccc([N+](=O)[O-])c(O)c1 was tested, and the proliferation was -0.0791. In the case of C/C(O)=C(\C#N)C(=O)Nc1cc(Br)ccc1Br, the proliferation is reported as 0.228. Work on COC[C@H]1OC(=O)c2coc3c2[C@@]1(C)C1=C(C3=O)[C@@H]2CCC(=O)[C@@]2(C)C[C@H]1OC(C)=O [Wortmannin] yielded a proliferation of -0.831. N#CC(C#N)=Cc1cc(O)c(O)c(O)c1 gave a proliferation of -0.000622. For NCCc1ccc(S(=O)(=O)F)cc1, the proliferation was -0.0822. For CC(=O)Oc1ccc(/C=C/c2cc(OC(C)=O)cc(OC(C)=O)c2)cc1 [Triacetylresveratrol], the proliferation was 4.6 (active). In the case of CC(=O)c1c(O)c(C)c(O)c(Cc2c(O)c3c(c(C(=O)/C=C/c4ccccc4)c2O)OC(C)(C)C=C3)c1O [Rottlerin], the proliferation is reported as -0.384. CCC(=O)CCCCC[C@@H]1NC(=O)[C@H]2CCCCN2C(=O)[C@H]([C@@H](C)CC)NC(=O)[C@H](Cc2cn(OC)c3ccccc23)NC1=O [Apicidin] showed a proliferation of -0.303. For N[C@@H]1C[C@H]1c1ccccc1.N[C@H]1C[C@@H]1c1ccccc1 [Tranylcypromine hemisulfate], the proliferation was -0.48. N#CC(C#N)=Cc1cc(O)c(O)c([N+](=O)[O-])c1 was tested, and the proliferation was -0.101. N#C/C(=C\c1ccc(O)c(O)c1)C(N)=S was tested, and the proliferation was -0.285. Work on N#CC(C#N)=Cc1ccc(O)c(O)c1 yielded a proliferation of 0.134.
